Only some compounds are listed: those with a hit (about 6.6% of all), similar ones and a draw of the others.
Beta cell apopt = blocks beta cell apoptosis. INS-1E cytokine-induced death, ATP luminescence, 48 h; percent of positive-control rescue, neutral wells zero. protection from apoptosis, % (test concentration not listed). actives 0.8% (n = 300,000). AID 435005;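 active = Every replicate reaches about 75%, or at least half do and their mean reaches it too, limit read from the data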;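 note: 0% = cytokine-treated negative control wells and 100% = positive control rescue; higher means more ATP so stronger rescue from cytokine killing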
Gli-Sufu antag = Gli-Sufu pathway antagonism; Sufu-KO-LIGHT fibroblasts, Gli luciferase reporter luminescence; inhibition, % at 5 µM; actives 0.74% (n = 340,000);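 active = inhibition above about 55%, limit read from the data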;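 note: 0% = DMSO-treated cells and 100% = wells with medium but no cells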
Mdm2 MdmX PPI = human Mdm2/MdmX binding inhibition; inhibition, % at 8 µM; actives 3% (n = 330,000); AID 485346; SaOS-2 split-luciferase Mdm2/MdmX complementation, luminescence;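 active = inhibition of at least 50% at 8 µM in the primary screen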
Target sequence (O15151 whole entry, looked up): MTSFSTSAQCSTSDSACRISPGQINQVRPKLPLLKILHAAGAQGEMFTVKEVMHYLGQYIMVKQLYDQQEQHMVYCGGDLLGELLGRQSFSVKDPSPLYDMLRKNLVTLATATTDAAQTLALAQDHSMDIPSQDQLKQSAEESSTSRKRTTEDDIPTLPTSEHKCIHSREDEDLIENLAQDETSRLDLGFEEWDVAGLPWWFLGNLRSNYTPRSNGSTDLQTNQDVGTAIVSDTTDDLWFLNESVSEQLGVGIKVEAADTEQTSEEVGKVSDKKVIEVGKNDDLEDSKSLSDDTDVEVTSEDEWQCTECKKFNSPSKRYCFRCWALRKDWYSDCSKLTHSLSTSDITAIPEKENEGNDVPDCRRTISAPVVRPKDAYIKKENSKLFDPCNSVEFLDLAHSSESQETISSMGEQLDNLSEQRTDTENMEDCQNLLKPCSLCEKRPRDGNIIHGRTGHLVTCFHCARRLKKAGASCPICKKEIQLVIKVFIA
Target sequence (Q00987 whole entry, looked up): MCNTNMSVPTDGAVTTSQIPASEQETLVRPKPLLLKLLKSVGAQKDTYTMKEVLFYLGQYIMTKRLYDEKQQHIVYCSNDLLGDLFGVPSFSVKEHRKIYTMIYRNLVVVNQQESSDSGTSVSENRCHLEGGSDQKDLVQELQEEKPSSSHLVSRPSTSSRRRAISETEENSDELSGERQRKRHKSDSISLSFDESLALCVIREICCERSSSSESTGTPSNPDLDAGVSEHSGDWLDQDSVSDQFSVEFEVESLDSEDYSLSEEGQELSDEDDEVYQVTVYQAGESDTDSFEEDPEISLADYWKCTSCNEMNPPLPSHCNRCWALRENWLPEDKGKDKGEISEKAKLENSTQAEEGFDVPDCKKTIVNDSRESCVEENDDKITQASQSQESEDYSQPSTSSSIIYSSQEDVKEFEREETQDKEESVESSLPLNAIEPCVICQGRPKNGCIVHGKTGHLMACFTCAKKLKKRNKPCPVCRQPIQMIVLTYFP
GRIN3A LBD mod = NR3A (human) ligand-binding domain modulation | AID 1259313 | actives 2.5% (n = 340,000) | NR3A LBD differential scanning fluorimetry, Tm shift; 0% = protein alone, 100% = glycine-bound protein | Tm shift relative to glycine control, % at 25 µM;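 active = melting temperature shift of at least 10% of the positive control shift, at one fixed dose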
CSC inhib = cancer stem cell inhibition | cancer stem cell-like cells viability, luminescence | inhibition, % at 7.5 µM | actives 1.1% (n = 300,000); in the data active = inhibition above about 75%; tested in HMLE shEcad cells
MPTP block = inhibitors of mitochondrial permeability transition pore | inhibition, % at 10 µM | isolated mouse mitochondria, Ca2+ swelling absorbance, 30 min | actives 1.4% (n = 360,000);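 active = inhibition of 50% or more, scaled per plate between neutral and stimulator controls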;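 note: 0% = DMSO wells given calcium and 100% = 1 mM EGTA wells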
Gli antag conf = confirmation of Gli-SUFU pathway antagonists; shares compounds with Gli-Sufu antag; Sufu-KO-LIGHT cells, Gli luciferase reporter, luminescence; inhibition, % at 5 µM; actives 40% (n = 2,500);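 active = mean inhibition at 5 µM reaching about 45%, limit read from the data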;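 note: plate controls were DMSO-treated cells for no effect and wells lacking cells for full effect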
Gli cytotox = counter-screen for Gli-SUFU antagonists: cytotoxicity. shares compounds with Gli-Sufu antag. Sufu-KO-LIGHT cells cytotoxicity, ATP luminescence. cytotoxicity, % at 5 µM. actives 32% (n = 2,500). AID 651994;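 active = mean cytotoxicity at 5 µM above about 25%, limit read from the data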;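 note: cells exposed to compound overnight for roughly 16 to 18 hours; plate controls were DMSO wells with cells for no effect and medium without cells for full effect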
Wnt3a counter = inhibits Wnt3a reporter, counter-screen for Gli-SUFU antagonists; shares compounds with Gli-Sufu antag; Wnt-LIGHT cells, Wnt3a-driven luciferase reporter, luminescence; inhibition, % at 6.25 µM; actives 20% (n = 2,500);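 active = mean inhibition above about 25%, limit read from the data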
* marks the source's active call; other numbers are inactive results.

Cc1ccc(C)c(-c2csc(NC(=O)C3=COCCO3)n2)c1 was read as Beta cell apopt 77*, Gli-Sufu antag 63*, Mdm2 MdmX PPI 2, MPTP block 0, Gli antag conf 63*, Gli cytotox 13 and Wnt3a counter -25.
`Cc1ccc([C@H]2C[C@H](O)[C@@H](n3cc(COC(=O)c4ccccc4)nn3)CN2Cc2cccs2)cc1` gave MPTP block 1.
For COc1ccc(-n2ccn(CC(=O)Nc3ccc(OC)cc3OC)c(=O)c2=O)cc1 the results were Gli-Sufu antag 4, Mdm2 MdmX PPI 23, GRIN3A LBD mod -4, CSC inhib -2 and MPTP block -2.
Screening Cc1nc(C)c(C(=O)N/N=C/c2c[nH]c3ccccc23)s1 returned Beta cell apopt -9, Gli-Sufu antag -32, Mdm2 MdmX PPI 18, GRIN3A LBD mod -4, CSC inhib 11 and MPTP block -2.
`O=c1cc(CSc2ccc(Cl)cc2)nc(-c2ccccc2)[nH]1` gave Beta cell apopt 2, Gli-Sufu antag -14, Mdm2 MdmX PPI 13, GRIN3A LBD mod 0, CSC inhib -14 and MPTP block 0.
`O=C(C[n+]1cc(-c2ccccc2)n2c1CCCCC2)c1ccc(Cl)cc1` gave Beta cell apopt 4, Gli-Sufu antag 58*, Mdm2 MdmX PPI 8, GRIN3A LBD mod -2, CSC inhib 3, MPTP block 4, Gli antag conf 49*, Gli cytotox 17 and Wnt3a counter -6.
Screening COc1ccc(C(=O)c2nccc3cc(OC)c(OC)cc23)cc1OC returned Beta cell apopt -8, Gli-Sufu antag 0, Mdm2 MdmX PPI 9, GRIN3A LBD mod 0, CSC inhib 3 and MPTP block 0.
For CCOC(=O)c1ccccc1NC(=O)Nc1ccc(OC)c(OC)c1 the results were Beta cell apopt 0, Gli-Sufu antag 62*, Mdm2 MdmX PPI 4, GRIN3A LBD mod 0, CSC inhib -4, MPTP block 0, Gli antag conf 17, Gli cytotox 13 and Wnt3a counter 3.
Screening COC(=O)C[C@@H]1CC[C@@H](NS(=O)(=O)c2ccccc2OC)[C@@H](CO)O1 returned MPTP block -1.
CC1(C)C2CCC1(CS(=O)(=O)NCc1ccc(Cl)cc1Cl)C(=O)C2 (stereo not drawn) was read as Beta cell apopt 1, Gli-Sufu antag -13, Mdm2 MdmX PPI 0, GRIN3A LBD mod 1 and MPTP block -1.
Screening COc1ccc(S(=O)(=O)NCC2CCCN(Cc3ccc(OC)cc3F)C2)cc1 (stereo not drawn) returned Beta cell apopt -1, Gli-Sufu antag 60*, Mdm2 MdmX PPI 4, GRIN3A LBD mod 0, CSC inhib -11, MPTP block -2, Gli antag conf 26, Gli cytotox -5 and Wnt3a counter -15.
Screening O=C(Cc1nnc(NC(=O)c2ccccc2)s1)N/N=C/c1ccco1 returned Beta cell apopt -4, Gli-Sufu antag 43, Mdm2 MdmX PPI -10, GRIN3A LBD mod 0, CSC inhib -8 and MPTP block 0.
`C[C@H](O)[C@@H]1C(=O)N2CCc3ccc(N4CCN(C)CC4)cc3[C@@H]2C[C@@H]1N(C)C(=O)c1cccnc1` gave MPTP block -1.
For COc1ccc(NC(=S)Nc2ccc(Oc3ccccc3)cc2)cc1 the results were Beta cell apopt 3, Gli-Sufu antag 77*, Mdm2 MdmX PPI 30, GRIN3A LBD mod 6, CSC inhib 13, MPTP block 26, Gli antag conf 38, Gli cytotox 22 and Wnt3a counter 0.
`CN(Cc1ccccc1)Cc1ccccc1C(O)c1ccccc1` (stereo not drawn) gave Gli-Sufu antag -5, GRIN3A LBD mod 1 and MPTP block 0.
For c1ccc(CCC2Cc3ccccc3N2)cc1 (stereo not drawn) the results were Beta cell apopt -6, Gli-Sufu antag -9, Mdm2 MdmX PPI 16, GRIN3A LBD mod 4, CSC inhib 1 and MPTP block 1.
For COCCNC(=O)CN1C(=O)COc2ccc(S(=O)(=O)N3CC(C)CC(C)C3)cc21 (stereo not drawn) the results were Beta cell apopt -10, Gli-Sufu antag 4, Mdm2 MdmX PPI 6, GRIN3A LBD mod -2, CSC inhib 14 and MPTP block 1.
`O=C(CN1C(=O)c2ccccc2S1(=O)=O)c1ccccc1F` gave Gli-Sufu antag 60*, Mdm2 MdmX PPI 21, GRIN3A LBD mod 0, CSC inhib 18, MPTP block 1, Gli antag conf 78*, Gli cytotox 20 and Wnt3a counter 89*.
CCCCCOc1ccc(C(=O)CCC(=O)N2CCCC2)cc1 was read as Beta cell apopt 2, Gli-Sufu antag -15, Mdm2 MdmX PPI 9, GRIN3A LBD mod 0, CSC inhib 13 and MPTP block -2.
O=C(NCC1CCCCC1)c1cc([N+](=O)[O-])ccc1N1CCOCC1 was read as Beta cell apopt -1, Gli-Sufu antag 9, Mdm2 MdmX PPI 17, GRIN3A LBD mod -2, CSC inhib -10 and MPTP block 0.
For CN(Cc1ccc(OC(F)F)cc1)C(=O)c1cccc(S(=O)(=O)N2CCN(c3ccccc3)CC2)c1 the results were Gli-Sufu antag 41, GRIN3A LBD mod 0 and MPTP block 20.
Screening Cc1cc(NC(=O)CCN2C(=O)/C(=C/c3ccccc3F)SC2=S)no1 returned Beta cell apopt -5, Mdm2 MdmX PPI 22 and CSC inhib 2.
For Clc1ccccc1-c1cnc2sc(NCc3ccc4c(c3)OCO4)nn12 the results were MPTP block 1.
Screening CCCCCCCCOC(=O)c1cc([N+](=O)[O-])c(Sc2ncnc3nc[nH]c23)c([N+](=O)[O-])c1 returned Gli-Sufu antag -22, GRIN3A LBD mod -11 and MPTP block 6.

Bioassay records (PubChem BioAssay)
